Compound activity as filed in PubChem BioAssay.
Insulin prom up = MIN6 insulin promoter up-regulation; z-score at 5 µM; 0.3% of 190,000 active; MIN6 insulin promoter-GFP reporter, high-content imaging; active compounds read high;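 active = z-score above 3 at 5 µM with at least 500 cells counted in the well; inconclusive = wells under 500 cells, flagged as cytotoxic or low count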
Insulin prom inh = TRM-6 insulin promoter activity inhibition | TRM-6 cells (human fetal islet line), insulin promoter-eGFP reporter, imaging; reporter expression induced with tamoxifen | inhibition, % at 2 µM | AID 1273 | 0.9% of 130,000 active;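 active = inhibition above the mean plus 3 SD, with well images judged a real hit on visual review, cut at about 60% in these data, passing the limit was not always enough; inconclusive = inhibition over the cutoff but images rejected on review; inactive = inhibition not above the cutoff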
Autophagy mod = alters autophagy in cells; MEF GFP-LC3 puncta imaging; test concentration mostly 10 µM; calls only at 10 µM (by protocol); 0.98% of 190,000 active;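 active = percentage of spot-positive cells more than 3 SD above its plate mean, without a fluorescence outlier flag or 80% toxicity; inconclusive = no clear call, values can overlap the other calls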
L major viab = reduces viability of Leishmania major promastigotes; resazurin fluorescence viability; inhibition, % at 10 µM; 9% of 200,000 active; in the data active = inhibition above about 50%;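 also: promastigotes grown with compound for 44 hours at 28 °C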
HCT116 bCat-KO = beta-catenin-lacking colon tumor cell growth suppression. 1.5% of 140,000 active. viability, % at 10 µM. HCT116 beta-catenin knockout viability, CellTiter-Glo, 60 h; active compounds read low. AID 818;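 active = viability at or under a set limit, the compound median less 4 SD, cut at about 6% in these data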
PTEN del growth = growth suppressors of cells with PTEN tumor suppressor deletion | 1.2% of 140,000 active | HCT116 PTEN-null viability, CellTiter-Glo, 60 h; active compounds read low | AID 827 | viability, % at 10 µM;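 active = viability at or below a set limit, 4 SD under the median of all tested compounds, cut at about 3.7% in these data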;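 also: PTEN knockout HCT116 line with beta catenin targeted HCT116 as companion control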
Large screens that a line does not name were inactive. Hits are enriched below; roughly 9.6% of the tested compounds scored in any of these assays.

CC(C)N(C)C1CCN(C(=O)Nc2ccc(Cl)c(Cl)c2)CC1	L major viab 60
COc1ccc(-c2csc(N3CCN(c4cc(C)nc5ccccc45)CC3)n2)cc1OC	none (no result: Insulin prom inh, HCT116 bCat-KO, PTEN del growth)
COC(=O)c1ccc2c(=O)n(NC(C)=O)c(=S)[nH]c2c1	none
COc1cc2c(c(O)c1OC)C(=O)C(OC)CCC2 (stereo unspecified)	none
CN(C)C(=O)c1ccc(-c2n[nH]c(=O)c3ccccc23)cc1	none (no result: Insulin prom inh, HCT116 bCat-KO, PTEN del growth)
Nc1ccc(N2CCN(c3cccc(Cl)c3)CC2)cc1	L major viab 89
CCc1ccc(Cc2cnc(NC(=O)C3=NCCN3)s2)cc1	none (no result: Insulin prom inh, HCT116 bCat-KO, PTEN del growth)
O=C(NCC1CCCO1)C(c1ccccn1)N(Cc1ccccc1Cl)C(=O)CN1C(=O)c2ccccc2S1(=O)=O (stereo unspecified)	Autophagy mod active (no result: Insulin prom up, Insulin prom inh, HCT116 bCat-KO, PTEN del growth)
CCSc1nnc(NC(=O)c2ccccn2)s1	L major viab 98
N=c1c2c(n(Cc3ccc([N+](=O)[O-])cc3)c3c1CCC3)CCCC2	Autophagy mod active, L major viab 63.6 (no result: HCT116 bCat-KO, PTEN del growth)
CC(=O)Nc1ccc(Nc2nc(C)c([N+](=O)[O-])c(Nc3ccc(NC(C)=O)cc3)n2)cc1	none (no result: Insulin prom up, Insulin prom inh)
COC(=O)c1ccc(N2CCN(C(=O)c3ccccc3)CC2)c(NC(C)=O)c1	none (no result: Insulin prom inh, HCT116 bCat-KO, PTEN del growth)
Cc1ccc(-c2csc(NC(=O)CCNC(=O)c3ccccc3Cl)n2)cc1	L major viab 83.7
O=C(NCc1ccc(Cl)cc1)C(=O)c1c[nH]c2ccccc12	none (no result: HCT116 bCat-KO, PTEN del growth)
CC(C)CCN1CCN(CCCn2cccn2)CC1CCO (stereo unspecified)	none (no result: Insulin prom inh, HCT116 bCat-KO, PTEN del growth)
COC(=O)c1ccc(C)c(NS(=O)(=O)c2ccc3c(c2)OCCO3)c1	L major viab 100
Cc1cccc(CSc2nnnn2-c2ccccc2)c1	none (no result: Insulin prom up)
CC1CCN(CCCNC(=O)c2ccc(CSCc3cccc(Cl)c3)o2)CC1	Autophagy mod active, L major viab 100
O=C(CCc1ccccc1)Nc1cc(Cl)ccc1O	L major viab 78.5
O=C(COc1ccc(F)cc1)NC1CC1	none (no result: Insulin prom inh)
O=C(CCn1c(=S)oc2ccccc21)N1CCN(c2ccc(F)cc2)CC1	none (no result: Insulin prom inh, Autophagy mod, L major viab, HCT116 bCat-KO, PTEN del growth)
Cn1cccc1/C=N/NC(=O)c1cccnc1	none
N#CC1=C(N)NC(SCC(=O)c2ccccc2)=C(C#N)C12CCCC2	none
Cc1ccc(-c2[nH]ncc2/C=N/n2c(COc3ccccc3C)nc3ccccc3c2=O)cc1	L major viab 75
CCOc1ncccc1C(=O)Nc1cc(S(=O)(=O)N2CCOCC2)ccc1N1CCCC1	none (no result: HCT116 bCat-KO, PTEN del growth)
COc1cc(/C=C2\SC(=S)N(N3CCOCC3)C2=O)ccc1O	none (no result: Insulin prom inh, Autophagy mod, L major viab, HCT116 bCat-KO, PTEN del growth)
CCc1nc(N=Nc2c(O)[nH]c3ccccc23)c2c3c(sc2n1)CCC3	L major viab 83
COc1ccc(/C=C2\SC(=O)N=C2N)cc1	L major viab 56.6
Cc1ccc(NC(=O)c2cccc(OCc3c(C)noc3C)c2)cc1S(=O)(=O)Nc1ccccc1Cl	L major viab 83
CCOCCCNC(=O)C1CCC(CNS(=O)(=O)c2ccc(OC)cc2)CC1 (stereo unspecified)	none (no result: Insulin prom inh, HCT116 bCat-KO, PTEN del growth)
NC(=O)c1snnc1-c1ccccc1	none (no result: Insulin prom inh, Autophagy mod, L major viab, HCT116 bCat-KO, PTEN del growth)
Oc1ccccc1/C=N/Nc1nccnc1Cl	L major viab 98 (no result: Insulin prom up)
Nc1c(S(=O)(=O)c2cccc(Cl)c2)c2nc3ccccc3nc2n1/N=C/c1ccc(O)c(O)c1	L major viab 100, HCT116 bCat-KO 1.1, PTEN del growth 1.5 (no result: Insulin prom inh)
CSc1cccc(NC(=S)N(Cc2ccc(C)cc2)Cc2ccccn2)c1	L major viab 97.4 (no result: Insulin prom inh, HCT116 bCat-KO, PTEN del growth)
COc1ccc(CNc2ccc(Br)cc2)cc1	L major viab 98.8 (no result: HCT116 bCat-KO, PTEN del growth)
Cc1ccc(CN2CCN(Cc3ccc(-n4cccn4)cc3)CC2CCO)cc1 (stereo unspecified)	L major viab 62 (no result: HCT116 bCat-KO, PTEN del growth)
Cc1cccc2c1CC(C)(C)N=C2C1=C(O)CC(C)(C)CC1=O	none
CCCn1c2c(c(=N)c3c1CCC3)CCCC2	L major viab 99.8
CC(=O)c1ccc(NS(=O)(=O)c2ccccc2)cc1	none
COc1ccc(CNC(=S)Nc2ccc(OC)cc2)cc1	L major viab 51.9
O=C(CN1CCN(c2ccc(O)cc2)CC1)Nc1cc(S(=O)(=O)N2CCCC2)ccc1Cl	none (no result: HCT116 bCat-KO, PTEN del growth)
CN(C)c1ccc(C(CNS(=O)(=O)c2ccc(F)cc2)c2c[nH]c3ccccc23)cc1 (stereo unspecified)	L major viab 79
O=C(Oc1c(CN2CCOCC2)cc(Cl)c2cccnc12)c1ccccc1Cl	L major viab 100 (no result: Insulin prom inh, HCT116 bCat-KO, PTEN del growth)
CCCCCCCCn1c(=O)c(C(=O)OCC)c(O)c2ccccc21	none (no result: Insulin prom up)
Cc1ccc(S(=O)(=O)N2CCCC(c3nnc4n3-c3ccccc3SC4)C2)cc1 (stereo unspecified)	none
Cc1ccc2[nH]c3c(N4CCN(Cc5ccc6c(c5)OCO6)CC4)ncnc3c2c1	Insulin prom up inconclusive, L major viab 62.1 (no result: Insulin prom inh)
CNC(=S)N(CCc1cccc(C)c1)Cc1cc2cc(OC)c(OC)cc2[nH]c1=O	none
O=c1c2c([nH]c3ccccc13)C(=C1CCCC1)CC2	none
COc1cc(OC)cc(-c2nc3ccccc3c(=O)n2OC(=O)c2ccc(Br)cc2)c1	L major viab 50
COC(=O)c1ccc(Sc2ccccc2NS(=O)(=O)c2ccc(NC(C)=O)cc2)nc1	none
CCC(NC(=O)NCc1ccccc1)(C(F)(F)F)C(F)(F)F	Insulin prom inh 71.4
CC(C)c1nc(SCc2c(F)cccc2Cl)c2c(=O)n(C)c(=O)n(C)c2n1	HCT116 bCat-KO 3.5, PTEN del growth 3.7 (no result: Insulin prom inh)
CCN1C=C(Cc2cccs2)C2=C(C1)C(c1cccs1)C(C#N)=C(N)O2 (stereo unspecified)	L major viab 55 (no result: Insulin prom inh)
COc1cc(-c2nnc3sc(-c4cccs4)nn23)cc(OC)c1OC	HCT116 bCat-KO 4.0, PTEN del growth 3.0
FC(F)(F)c1cccc(Cn2c3[n+](c4ccc(C(F)(F)F)cc42)CCCCC3)c1	none (no result: HCT116 bCat-KO, PTEN del growth)
O=C(CCNC(=O)Cn1ccc2ccccc2c1=O)NCCc1ccc(Cl)cc1	L major viab 55.3
CCOC(=O)C1=C(C)n2c(s/c(=C/c3cccc([N+](=O)[O-])c3)c2=O)=NC1c1ccc(O)c(OC)c1 (stereo unspecified)	L major viab 100, HCT116 bCat-KO 1.9
O=C(NCc1ccco1)c1ccc(Cn2c(=O)c3ccccc3n(Cc3ccc(Cl)cc3)c2=O)cc1	none
CN1CCN(c2ccc(Cl)cc2NC(=O)c2ccc(S(=O)(=O)N(C)C)cc2)CC1	L major viab 100 (no result: Insulin prom up, Insulin prom inh)
COC(=O)c1cc(NC(=O)Nc2cccc(Cl)c2)ccc1Cl	L major viab 71.4, HCT116 bCat-KO 3.8, PTEN del growth 3.4 (no result: Insulin prom inh)
C(/C=C/c1ccccc1)=N/N1CCN(c2ccccc2)CC1	none
CC1CCCN(CCOc2ccc(Br)cc2)C1 (stereo unspecified)	L major viab 51
CC(C)CSc1nc2ccccc2[nH]1	none (no result: Insulin prom inh, HCT116 bCat-KO, PTEN del growth)
Nc1nonc1-c1nc2ccccc2n1CC(=O)O	none (no result: Insulin prom up)
CCCCC(=O)Nc1cc(-c2nc3ncccc3o2)ccc1C	L major viab 99 (no result: Insulin prom inh, HCT116 bCat-KO, PTEN del growth)
CC1CN(CC(=O)Nc2cccc(C(=O)Nc3cccc(C(F)(F)F)c3)c2)CC(C)O1 (stereo unspecified)	none
